In PubChem BioAssay (Tox21):
Results filed as inconclusive are left out. Calls of active or inactive are those of the source. The call rests on the fitted dose curve; in most records, active means well fitted curve in the direction sought with a large enough effect in the repeat runs; inconclusive means weak or mixed curves; inactive means no such curve, though single readings can be large; an effect the other way counts as inactive or inconclusive.

Legend:
[1] = qHTS RealTime-Glo MT Cell Viability Assay in HepG2 cells - 24 hour (AID 1224867); further: nearly all actives have a fitted effect of over 50% in size
How it was run: (§1)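 HepG2 cells (600/well) were dispensed with RealTime-Glo reagents, incubated 5 h at 37 °C, then treated with compounds in DMSO for up to 40 h. Nonlytic NanoLuc luminescence reflecting viable cells was read at each stated time point.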

[2] = qHTS RealTime-Glo MT Cell Viability Assay in HEK293 cells - 32 hour (AID 1224868); further: top concentration of the series differs between compounds; nearly all actives have a fitted effect of over 50% in size
How it was run: (§2)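 HEK293 cells seeded with NanoLuc/prosubstrate reagent, rested 5 h at 37 C, then dosed and kept at 37 C up to 40 h. Nonlytic real-time luminescence from viable cells read at 0, 8, 16, 24, 32 and 40 h.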

[3] = A CellTox Green Cytotoxicity Assay to monitor cytotoxicity in HEK293 cells - 0 hour (AID 1224869); further: nearly all actives have a fitted effect of over 50% in size
How it was run: (§3)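 Cells (HEK293, 600/well) and dye reagent are dispensed together. After 5 h at 37 C, 23 nL compound is pinned in. Plates stay at 37 C for 40 h with fluorescence read at 0h, 8h, 16h, 24h, 32h and 40h.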

[4] = qHTS RealTime-Glo MT Cell Viability Assay in HepG2 cells - 40 hour (AID 1224870); further: nearly all actives have a fitted effect of over 50% in size
How it was run: (§4)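 HepG2 cells (600/well) mixed with RealTime-Glo MT reagent, settled 5 h at 37 C/5% CO2 before compound addition. Nonlytic NanoLuc luminescence from viable-cell prosubstrate reduction read repeatedly during 40 h treatment at 37 C.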

[5] = A CellTox Green Cytotoxicity Assay to monitor cytotoxicity in HEK293 cells - 40 hour (AID 1224871); further: nearly all actives have a fitted effect of over 45% in size
How it was run: as §3

[6] = qHTS RealTime-Glo MT Cell Viability Assay in HEK293 cells - 16 hour (AID 1224872)
How it was run: as §2

[7] = qHTS RealTime-Glo MT Cell Viability Assay in HepG2 cells - 8 hour (AID 1224873); further: nearly all actives have a fitted effect of over 55% in size
How it was run: as §4

[8] = qHTS RealTime-Glo MT Cell Viability Assay in HEK293 cells - 40 hour (AID 1224874); conditions: RealTime-Glo luminescence; max response: active compounds read low; further: nearly all actives have a fitted effect of over 50% in size
How it was run: (§5)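 Real-time viability in HEK293: signal arises when living cells convert a prosubstrate for NanoLuc in the medium, so luminescence tracks viable cell number. Compound (23 nL, DMSO) added 5 h post-seeding; kinetic reads at 0–40 h, 37 C.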

[9] = A CellTox Green Cytotoxicity Assay to monitor cytotoxicity in HepG2 cells - 16 hour (AID 1224876); further: nearly all actives have a fitted effect of over 45% in size
How it was run: (§6)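 Cells and non-lytic dye reagent are dispensed together (600 HepG2 cells/well) and incubated 5 h before DMSO compound transfer. Kinetic fluorescence is then recorded in the same wells during 40 h at 37 C.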

[10] = qHTS RealTime-Glo MT Cell Viability Assay in HepG2 cells - 32 hour (AID 1224877); further: nearly all actives have a fitted effect of over 55% in size
How it was run: as §1

[11] = A CellTox Green Cytotoxicity Assay to monitor cytotoxicity in HepG2 cells - 24 hour (AID 1224878); further: nearly all actives have a fitted effect of over 45% in size
How it was run: as §6

[12] = A CellTox Green Cytotoxicity Assay to monitor cytotoxicity in HepG2 cells - 40 hour (AID 1224879); further: nearly all actives have a fitted effect of over 40% in size
How it was run: as §6

[13] = qHTS RealTime-Glo MT Cell Viability Assay in HEK293 cells - 0 hour (AID 1224880); further: top concentration of the series differs between compounds; nearly all actives have a fitted effect of over 45% in size
How it was run: as §5

[14] = A CellTox Green Cytotoxicity Assay to monitor cytotoxicity in HEK293 cells - 32 hour (AID 1224881); further: nearly all actives have a fitted effect of over 40% in size
How it was run: as §3

[15] = A CellTox Green Cytotoxicity Assay to monitor cytotoxicity in HepG2 cells - 0 hour (AID 1224882); further: nearly all actives have a fitted effect of over 35% in size
How it was run: as §6

[16] = A CellTox Green Cytotoxicity Assay to monitor cytotoxicity in HepG2 cells - 32 hour (AID 1224883); further: nearly all actives have a fitted effect of over 50% in size
How it was run: as §6

[17] = A CellTox Green Cytotoxicity Assay to monitor cytotoxicity in HEK293 cells - 8 hour (AID 1224884); further: nearly all actives have a fitted effect of over 35% in size
How it was run: as §3

[18] = qHTS RealTime-Glo MT Cell Viability Assay in HepG2 cells - 16 hour (AID 1224885); further: nearly all actives have a fitted effect of over 50% in size
How it was run: as §1

[19] = qHTS RealTime-Glo MT Cell Viability Assay in HEK293 cells - 24 hour (AID 1224886)
How it was run: as §2

[20] = A CellTox Green Cytotoxicity Assay to monitor cytotoxicity in HEK293 cells - 24 hour (AID 1224875)
How it was run: as §3
On the % scale 0 is the no-effect control and ±100 the full control effect.

CC1=NN(c2ccc(S(=O)(=O)O)cc2)C(=O)C1
inactive: outcome [1] | Potency [2] | Potency [3] | outcome [4] | Potency [5] | Potency [6] | outcome [7] | max response [8] 3.12% | Potency [9] | outcome [10] | Potency [11] | Potency [12] | Potency [13] | Potency [14] | Potency [15] | Potency [16] | Potency [17] | outcome [18] | Potency [19]

CN1CCOC(c2ccccc2)c2ccccc2C1 (centres undefined)
inactive: outcome [1] | Potency [2] | Potency [3] | outcome [4] | Potency [5] | Potency [6] | outcome [7] | max response [8] 0.485% | Potency [20] | Potency [9] | outcome [10] | Potency [11] | Potency [12] | Potency [13] | Potency [14] | Potency [15] | Potency [16] | Potency [17] | outcome [18] | Potency [19]

Cc1c(Cl)cccc1Cl
inactive: outcome [1] | Potency [2] | Potency [3] | outcome [4] | Potency [5] | Potency [6] | outcome [7] | max response [8] -1.25% | Potency [9] | outcome [10] | Potency [11] | Potency [12] | Potency [13] | Potency [14] | Potency [15] | Potency [16] | Potency [17] | outcome [18] | Potency [19]

CCN(CC)CCN
inactive: outcome [1] | Potency [2] | Potency [3] | outcome [4] | Potency [5] | Potency [6] | outcome [7] | max response [8] 2.52% | Potency [9] | outcome [10] | Potency [11] | Potency [12] | Potency [13] | Potency [14] | Potency [15] | Potency [16] | Potency [17] | outcome [18] | Potency [19]

O=C1NC(c2ccccc2)(c2ccccc2)C(=O)N1COP(=O)(O)O
inactive: outcome [1] | Potency [2] | Potency [3] | outcome [4] | Potency [5] | outcome [7] | max response [8] -5.37% | Potency [20] | Potency [9] | outcome [10] | Potency [11] | Potency [12] | Potency [13] | Potency [14] | Potency [15] | Potency [16] | Potency [17] | outcome [18] | Potency [19]

C=CCOC(=O)CCCCCC
inactive: outcome [1] | Potency [2] | Potency [3] | outcome [4] | Potency [5] | outcome [7] | Potency [9] | outcome [10] | Potency [11] | Potency [12] | Potency [13] | Potency [14] | Potency [15] | Potency [16] | Potency [17] | outcome [18] | Potency [19]

Cc1ccc(C(=O)O)cc1[N+](=O)[O-]
inactive: outcome [1] | Potency [2] | Potency [3] | outcome [4] | Potency [5] | outcome [7] | max response [8] 6.44% | Potency [9] | outcome [10] | Potency [11] | Potency [12] | Potency [13] | Potency [14] | Potency [15] | Potency [16] | Potency [17] | outcome [18] | Potency [19]

CC1CCc2c(N3CCC(O)CC3)c(F)cc3c(=O)c(C(=O)O)cn1c23 (centres undefined)
inactive: outcome [1] | Potency [2] | Potency [3] | outcome [4] | Potency [5] | outcome [7] | max response [8] -0.0801% | Potency [20] | Potency [9] | outcome [10] | Potency [11] | Potency [12] | Potency [13] | Potency [14] | Potency [15] | Potency [16] | Potency [17] | outcome [18] | Potency [19]

CC(C)C1OCCN1CCOC(=O)NCCCCCCNC(=O)OCCN1CCOC1C(C)C (centres undefined)
inactive: outcome [1] | Potency [2] | Potency [3] | outcome [4] | Potency [5] | Potency [6] | outcome [7] | Potency [20] | Potency [9] | outcome [10] | Potency [11] | Potency [12] | Potency [13] | Potency [14] | Potency [15] | Potency [16] | Potency [17] | outcome [18] | Potency [19]

C=C(C)[C@@H]1CC=C(C)C(=O)C1
inactive: outcome [1] | Potency [2] | Potency [3] | outcome [4] | Potency [5] | Potency [6] | outcome [7] | Potency [9] | outcome [10] | Potency [11] | Potency [12] | Potency [13] | Potency [14] | Potency [15] | Potency [16] | Potency [17] | outcome [18] | Potency [19]

CC(CO)(CO)CO
inactive: outcome [1] | Potency [2] | Potency [3] | outcome [4] | Potency [5] | outcome [7] | max response [8] 2.55% | Potency [20] | Potency [9] | outcome [10] | Potency [11] | Potency [12] | Potency [13] | Potency [14] | Potency [15] | Potency [16] | Potency [17] | outcome [18] | Potency [19]

CC(=O)CCc1ccc(OC(C)=O)cc1
inactive: outcome [1] | Potency [2] | Potency [3] | outcome [4] | Potency [5] | outcome [7] | max response [8] 2.75% | Potency [20] | Potency [9] | Potency [11] | Potency [12] | Potency [13] | Potency [14] | Potency [15] | Potency [16] | Potency [17] | outcome [18] | Potency [19]
